VP16 counter = counter-screen for ROR gamma inhibitors: Gal4-VP16 reporter. Drosophila S2 Gal4-VP16 UAS-luciferase, luminescence, 20 h. Potency, µM (top dose mostly 53.6 µM), for the others: at the top dose activity, negative = inhibition, usual class: inhibitors. 310,000 compounds, 3.5% hits;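 also: Gal4-VP16 expression switched on by copper sulfate through the metallothionein promoter; % is scaled to controls: 0 for no effect and ±100 for the full control effect; nearly all actives have a fitted effect of over 50% in size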
SW480 rerep = DNA re-replication induction in SW480 cells | SW480 DNA re-replication, Hoechst DNA content imaging, 48 h | AID 624297 | Potency, µM (highest dose often 46.1 µM), inactives show at the highest dose re-replication activation, hits mostly activators | 340,000 compounds, 1.8% hits; also: % of control where 0% means no effect; nearly all actives have a fitted effect of over 55% in size
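Compounds, transferred as 23 nL by pin tool, were incubated with cells for 48 hr; DNA content per nucleus was then quantified by Hoechst staining and fluorescence plate imaging.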
RORgamma inh = ROR gamma (mouse) transcription inhibition; P51450; Drosophila S2 Gal4-RORgamma UAS-luciferase reporter, 20 h; Potency, µM (series often up to 53.6 µM), without a hit: top-dose activity change, negative = inhibition, hits mostly inhibitors; 310,000 compounds, 5.4% hits; AID 2551; also: % is scaled to controls: 0 for no effect and ±100 for the full control effect; nearly all actives have a fitted effect of over 60% in size
Target sequence (P51450 whole entry, looked up, the tested form may be a part): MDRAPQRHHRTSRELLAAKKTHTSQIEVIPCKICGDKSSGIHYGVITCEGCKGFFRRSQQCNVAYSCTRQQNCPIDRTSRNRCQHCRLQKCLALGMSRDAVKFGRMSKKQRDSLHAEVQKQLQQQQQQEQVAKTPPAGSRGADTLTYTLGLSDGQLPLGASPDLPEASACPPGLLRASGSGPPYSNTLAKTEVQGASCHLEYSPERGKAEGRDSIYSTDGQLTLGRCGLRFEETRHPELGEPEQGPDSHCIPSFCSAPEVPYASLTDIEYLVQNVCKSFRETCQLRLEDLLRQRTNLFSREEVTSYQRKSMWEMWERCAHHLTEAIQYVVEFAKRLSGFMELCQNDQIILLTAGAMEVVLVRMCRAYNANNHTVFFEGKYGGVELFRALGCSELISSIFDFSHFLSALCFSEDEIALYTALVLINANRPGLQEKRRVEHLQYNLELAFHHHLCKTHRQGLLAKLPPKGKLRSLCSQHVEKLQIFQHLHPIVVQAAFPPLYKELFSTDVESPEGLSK
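Luminescence from a UAS-regulated Photinus luciferase reporter in stably transfected Drosophila Schneider cells is measured; decreased signal marks ROR gamma inhibition. Fusion expression is induced by 700 uM copper sulfate for 20 hr.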
ELG1 repair inh = ELG1-dependent DNA repair inhibition. HEK293T ELG1-luciferase reporter, luminescence, 16 h; DNA damage induced by 5-fluorouridine. Potency, µM (titrated, usually from 46.1 µM), inactives show at the highest dose activity change, negative = inhibition, hits mostly inhibitors. 330,000 compounds, 2.3% hits. AID 504467; also: % is scaled to controls: 0 for no effect and ±100 for the full control effect; nearly all actives have a fitted effect of over 55% in size
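Step one: seed 2,000 cells per well. Step two: pin-transfer compound or DMSO alongside 5-fluorouridine. Step three: incubate 16 hr, 37 °C, 5% CO2. Step four: add ONE-Glo, wait 30 min, read luminescence.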
MCF10A rereplic = induces DNA re-replication in MCF 10a normal breast cells. MCF 10A DNA re-replication, Hoechst nuclear intensity, 48 h. Potency, µM (series often up to 46.1 µM), for the others: top-dose activity, positive = re-replication, usual class: activators. 350,000 compounds, 2.9% hits. AID 624296; also: % of control where 0% means no effect; nearly all actives have a fitted effect of over 50% in size
An asterisk follows results filed as active; ? = inconclusive; . = no result shown; [ ] = another dose, or the depositor's remark. Sampled rows, rich in hits. Any-hit rate of the full collection: about 10%. Calls follow the shape of the dose curve; as a rule, active = well fitted curve in the direction sought with a large enough effect; inconclusive = small, poorly fitted or top-dose-only effect, or another doubt; inactive = no such curve, though single readings can be large; an effect the other way counts as inactive or inconclusive. Potency is read from the fitted curve at half-maximal effect.

SMILES	VP16 counter	SW480 rerep	RORgamma inh	ELG1 repair inh	MCF10A rereplic
COc1ccc2nc(-n3c(O)c(C4=c5ccccc5=NC4=O)[nH]c3=S)sc2c1	?	-0.4%	12.6µM*	17.2%	3.7%
CC(C)CC1NC(=S)N(Cc2ccccc2)C1=O (stereo not given)	-16.3%	?	?	-4.3%	?
COc1ccc(CC(=O)N/N=C/c2ccc(C)s2)cc1	.	7.9%	.	.	?
Clc1ccc(Nc2ccc(NCc3ccccc3)nn2)cc1	8.0%	16.4µM*	16.3%	?	?
CC(C)C1OC(c2cccc(NC(=O)c3cccs3)c2)OCC1(C)C (stereo not given)	0.7%	0.9%	39.4%	?	?
Fc1ccc(CNC(=S)NC2CCCC2)cc1	?	?	8.91µM*	-5.3%	9.0%
c1ccc(Sc2ncnc3ccccc23)cc1	?	-2.2%	36.3%	-8.3%	?
Cc1ccc2oc3nc(C)c(C(=O)Nc4cccc(C(F)(F)F)c4)cc3c(=O)c2c1	-8.4%	2.4%	24.8%	-4.1%	8.1%
COc1cnc(-c2ccccc2)nc1OC	0.3%	-12.3%	?	?	-1.7%
C/C(=N\NC(=O)c1c(Br)c(C)nn1C)c1ccc(NC(=O)C(C)Oc2ccc(Cl)cc2C)cc1 (stereo not given)	?	9.4%	?	?	16.4µM*
Cc1cccc(CN2C(=O)/C(=C\c3ccc(C(=O)NCCN4CCOCC4)cc3)Sc3ccccc32)c1	-14.6%	23.1µM*	-44.1%	20.6µM*	?
Cc1ccc(Cl)cc1NC(=O)C(Cc1ccccc1)N1C(=O)C2C3CCC(C3)C2C1=O (stereo not given)	79.4µM*	10.0%	-20.0%	?	20.6%
O=C(Oc1coc(CSc2ncccn2)cc1=O)c1ccccc1[N+](=O)[O-]	-11.2%	-20.3%	-13.6%	-11.8%	1.3%
Cc1nc(N2CCN(Cc3ccc(Cl)cc3)CC2)c2oc3ccccc3c2n1	-4.7%	6.1%	-35.3%	18.3µM*	?
COc1ccc(CCNC(=O)c2ccccc2)cc1	8.4%	-0.6%	23.4%	?	0.0%
COc1ccc(NC(=O)c2nc[nH]c2C(=O)N2CCC(C)CC2)cc1	?	-1.2%	12.6µM*	-5.6%	11.1%
NS(=O)(=O)c1ccc(CCNC(=O)C2CCN(c3ncnc4c3nc3n4CCCCC3)CC2)cc1	4.6%	-12.9%	-3.1%	-25.1%	-2.5%
Cc1ccc(S(=O)(=O)N(CC(=O)Nc2cccc(N(C)S(C)(=O)=O)c2)c2ccc(Cl)c(Cl)c2)cc1	-8.7%	-8.0%	4.7%	?	-13.4%
CCOC(=O)CC1C(=O)NCCN1Cc1cccs1 (stereo not given)	-5.4%	-16.0%	-1.6%	3.3%	-3.3%
O=C(c1cccc(F)c1)N1CCC2(CCN(Cc3nccs3)CC2)CC1	3.0%	.	0.4%	.	.
CCC(=O)Nc1cc(=O)[nH]c2nc(-c3ccc(Cl)cc3)nn12	11.3%	15.8%	16.7%	-0.7%	-0.1%
O=C(N/N=C/c1ccc(O)c(O)c1)c1cc(-c2ccccc2)nc2ccccc12	.	-1.2%	.	1.7%	14.3%
Cc1ccc(NC(N)=S)cc1C	?	-0.5%	?	-1.1%	2.4%
CC1(C)Cc2c(cnn2-c2cccc(F)c2)C(NC(=O)C2CCOCC2)C1 (stereo not given)	-5.3%	-36.6%	30.2%	-2.7%	?
O=c1[nH]c2ccccc2c(O)c1O	-1.4%	-31.2%	7.6%	3.26µM*	-1.1%
SMILES	VP16 counter	SW480 rerep	RORgamma inh	ELG1 repair inh	MCF10A rereplic
O=C(O)COc1ccccc1/C=C1\SC(=O)N(Cc2ccc(F)cc2)C1=O	2.3%	-7.5%	4.9%	0.8%	4.61µM*
CNc1nc(N)c([N+](=O)[O-])c(NC2CCCCC2)n1	9.4%	-6.7%	1.7%	0.1%	-2.3%
CCCOc1ccccc1C(=O)N(Cc1cccc(Br)c1)C1CCS(=O)(=O)C1 (stereo not given)	-1.9%	-6.9%	-1.7%	5.0%	-1.1%
COc1ccc(C)cc1NS(=O)(=O)c1ccc(-c2cnc(C3CC3)o2)cc1	17.8µM*	0.13µM*	34.4%	-0.9%	?
COc1ccccc1N1CCN(C(=S)NC(=O)/C=C/c2ccccc2)CC1	7.08µM*	-6.3%	0.891µM*	?	4.9%
COc1cc(/C=C(/C#N)c2nc3ccccc3[nH]2)ccc1OCC(=O)Nc1ccccc1C(C)C	-10.6%	?	8.2%	?	2.91µM*
Nc1nc2nc(-c3ccc(OCc4ccccc4)cc3)cc(C(F)(F)F)n2n1	-18.6%	?	-7.8%	24.3%	?
CCOC(=O)c1cc2c(OC)ccc(OC)c2n1CC(=O)c1ccccc1	-1.5%	?	-15.8%	2.7%	23.1µM*
O=C(CSc1ccc(-c2ccccn2)nn1)c1ccc(F)cc1	15.7%	-2.1%	-26.7%	-8.5%	-2.1%
CCn1cc(C(=O)NCc2cccc(F)c2)c(=O)c2cc(F)c(N3CCN(C(=O)c4ccco4)CC3)cc21	?	-0.8%	?	13µM*	?
Nc1nc(-c2ccccn2)nc(N)c1Cc1ccc(Cl)cc1Cl	8.91µM*	10.3µM*	3.98µM*	13.5%	?
COc1ccc(-c2nsc3c(N4CCCCC4)ncnc23)cc1	?	-6.8%	1.12µM*	?	3.0%
N#C/C=C/N1CCN(C(=O)c2ccco2)CC1	.	-10.0%	.	17.7%	-0.2%
[O-]/C(=C(\C(=S)Nc1cccc2ccccc12)[n+]1ccccc1)c1ccc(Cl)s1	?	-1.1%	20µM*	2.4%	?
CCN(CCn1cccn1)C(=O)C1CCC(=O)N(CCc2cccc(F)c2)C1 (stereo not given)	5.6%	-4.0%	-43.9%	15.3%	-1.7%
CCOC(=O)c1c(C)[nH]c(C(=O)COC(=O)C23CC4CC(CC(Cl)(C4)C2)C3)c1C	-26.9%	3.3%	-0.8%	11.6µM*	?
O=C(/C=C/c1ccco1)NC(=S)Nc1ccccc1	3.16µM*	17.5%	7.08µM*	?	24.6%
COc1cccc2c1CCc1c-2nc2ccccc2c1C(=O)O	10µM*	-5.0%	?	?	?
S=c1[nH]nc(-c2ccncc2)n1Cc1ccccc1	-19.8%	4.5%	12.6µM*	0.0%	-4.5%
CCCOC(=O)c1cccc(Nc2nc(-c3cccnc3)nc3ccccc23)c1	?	?	?	13µM*	?
CC(C)C(=O)Nc1ccc(-c2nc3ccccc3c(=O)o2)cc1	?	-4.1%	11.2µM*	11.0%	-2.8%
CCCOCc1ccc(O)c2ncccc12	3.55µM*	5.8µM*	1.26µM*	7.3µM*	17.6%

Screening data: PubChem, National Center for Advancing Translational Sciences (NCATS)
